This note sets out measurements from ChEMBL document CHEMBL3433997, “St. Jude Leishmania screening dataset” (2016).

The target of the experiment is Glucose transporter (Leishmania mexicana) (UniProt O61059). Description: ST_JUDE_LEISH: Cytotoxicity at 2uM final concentration against transgenic Leishmania Mexicana promastigotes LmGT2 that are glucose transport deficient and complemented with the L. Mexicana glucose transporter 2. Activity is measured by DNA content using SYBR green in vitro. Format: functional.
Consider `Cn1nc(-c2cccc(CN[C@@H]3CCc4ccc(O)cc43)c2)c2cnc(NC3CCCC3)nc21`, for which the inhibition amounted to 4.68%.

As to `CN(C)CC(O)C(c1ccccc1)c1ccc(Cl)cc1` (stereo not given), the inhibition is 0.76%.

In the case of `COc1c(C2CCN(CCCCNC(=O)c3ccc(-c4ccc(C#N)cc4)cc3)CC2)ccc2c1C(C)(C)CCC2(C)C`, the inhibition was -0.67%.

In the case of `COc1ccc2ncc(F)c(CCN3CCC[C@H](CNCc4ccc5c(n4)NC(=O)CS5)C3)c2n1`, the inhibition amounted to 0.75%.

Take `Cc1ccc(OCC2CCN(c3ncc(C(=O)NCCCN4CCCC4=O)cc3Cl)CC2)cc1`: the inhibition amounted to 0.72%. The result for `CCCN1CCN(c2ccc(NS(=O)(=O)c3ccc(C(=O)Nc4ccc(Cl)cc4)cc3)cc2)CC1` reads -2.28%; that for `Cc1ccccc1C1CCN(C2CCC(NC(=O)/C=C/c3cc(C(F)(F)F)ccc3F)CC2)CC1` (stereo not given), 3.34%.

On to `COc1nc2c(CCN3CCC(NCc4ccc5c(c4)NCCO5)CC3)c(Cl)cnc2cc1F`, for which the inhibition stood at 2.35%. Then `COc1c(C2=CCN(CCCCNC(=O)c3ccc(-c4ccc(C#N)cc4)cc3)CC2)ccc2c1CCCC2`, with 0.06%; and `Nc1ccc2nc(C=Cc3ccc(Cl)cc3)[nH]c2c1`, with 5.14%; and `Cn1cncc1C(=O)Nc1cccc(-c2cccc(-c3nc4ccccc4[nH]3)c2)c1`, with 5.38%.

Regarding `O=C(NC1CCN(Cc2ccc3c(c2)OCCO3)CC1)c1ccc(-c2cccc(Cl)c2)s1`, the inhibition came out at 6.98%. Then `COc1ccc2nccc(NC(=O)N3CCC(NCc4cc5ccccc5[nH]4)CC3)c2n1`, with 2.89%; and `CN1CCC(Oc2ccc(Nc3nccc(NCC(O)c4ccccc4)n3)cc2Cl)CC1` (stereo not given), with -6.09%.

As for `COc1ccc(CCN(C)CCCOc2ccc(NC(=O)COc3cccc4sc5ccccc5c(=O)c34)cc2)cc1OC`, the inhibition was -0.2%. Then `O=C(O)C[C@H](NC(=O)CCCNC(=O)c1cccc(-c2ccc(Cl)c(Cl)c2)c1)C(=O)O`, with 1.4%; and `COc1ccnc(NCCCNCc2cn(S(=O)(=O)c3ccccc3)c3ccccc23)c1`, with 0.11%; and `Cc1ccc(NC(=O)c2ccc3ncccc3c2)cc1OC1CCN(CCC(C)C)CC1`, with 4.09%. The result for `CCc1ccc(NC(=O)c2ccc(CN3CCCN(CC4CCCCC4)CC3)cc2)cc1` reads 7.64%; that for `O=C(Nc1cccc(-c2ccc(-c3nc4cc(C(F)(F)F)ccc4[nH]3)cc2)c1)c1ccncc1`, 5.09%; that for `CCNc1cc(C(=O)N[C@@H](Cc2ccccc2)[C@H](O)CNC2(C)CCCCC2)cc(N2CCCCS2(=O)=O)c1`, -0.26%.

In the case of `O=C(/C=C/c1ccc(Cl)c(Cl)c1)NCCCCCCN1CCN(C(=O)Nc2ccc(C(F)(F)F)cc2)CC1`, the inhibition came to 3.19%. On to `CS(=O)(=O)Cc1ccc(Nc2ncc(Cl)c(Nc3cccnc3C(N)=O)n2)cc1`, for which the inhibition came out at 23%.

Consider `O=C(Nc1ccc(Cl)c(C(F)(F)F)c1)c1ccc(C(=O)Nc2ccc(Cl)c(C(F)(F)F)c2)cc1`, for which the inhibition is 0.39%. In the case of `COc1cc2nc(Nc3ccc(N4CCOCC4)cc3)nc(N)c2cc1OC`, the inhibition was -0.6%. Then `O=C(c1cc(C(=O)NC2CCCCC2)c(=O)n(C2CCCCC2)c1)c1cc(F)ccc1O`, with 1.41%; and `O=C(Nc1cccc(CN2CCCN(CCc3ccccc3)CC2)c1)c1cc2ccccc2s1`, with 1.52%. With `O=C(OCc1ccccc1)N1CCc2c([nH]c3ccccc23)C1CCC(F)(F)F` (stereo not given), the inhibition worked out at 0.12%. The result for `Oc1ccc(CCNc2nc(NCCCOc3cccc(CN4CCCCC4)c3Cl)nc(N3CCNCC3)n2)cc1` reads 3.74%; that for `CN1CCN(CCCNCc2ccc(Nc3nccc(Nc4ccc(Oc5ccccc5)cc4)n3)cc2)CC1`, 1.48%; that for `Fc1cccc(COc2ccc(Nc3ncnc4sc(C#Cc5ncc[nH]5)cc34)cc2Cl)c1`, -0.59%. Then `COc1cccc(CN2CCC(C(=O)Nc3ccc(-c4nc5ccccc5[nH]4)cc3)CC2)c1`, with 20.6%; and `c1ccc(Oc2ccc(Nc3nc(NCCc4c[nH]cn4)nc(NC4CCCC4)n3)cc2)cc1`, with 6.19%; and `Cc1cccc2nc(-c3cccc(-c4ccc(NC(=O)Cc5ccon5)cc4)c3)[nH]c12`, with 10.8%. Then `C=CCOc1ccc(Cc2cnc(N)nc2N)cc1CCC`, with 1.19%; and `CCOc1ccc(C2CCN(CCCCNC(=O)c3ccc(NC(=O)c4ccc(Cl)cc4)cc3)CC2)c(CC)c1`, with -0.33%; and `CCCCCn1c(Sc2ccc(C#N)c([N+](=O)[O-])c2)nnc1-c1cc(OC)cc(OC)c1`, with 9.25%. With `COc1ccc2ncc(F)c(CCN3CCC4(CC3)COC(c3cc5c(cn3)OCCO5)=N4)c2n1`, the inhibition was -0.24%.

For `O=C(O)c1ccc(OCOCOc2ccc(C(=O)O)c(O)c2)cc1O`, the inhibition came to 3.43%. Then `COc1ccc(Nc2nccc(NCCNC(=O)Nc3cc(C)ccc3C)n2)cc1`, with 1.38%.
